About 2,000 (36%) of roughly 5,500 compounds were called active. Not shown: some 18% with an inconclusive outcome. Rule as the data show it: active = normalized growth mostly below about 0.91 (no sharp cut-off); inconclusive = no clear call, values can overlap the other calls; inactive = mostly above about 0.92. The list shows a part of the results.
Test: chemical genetic growth profiling, strain panel (AID 1159580);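 also: tested at 20 µM; growth read once vehicle control cultures reached saturation at 30 °C; 1 = growth at the plate median or of vehicle wells; lower values mean less growth of the strain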
Conditions: growth OD

Measured: normalized growth

C[N+]1(C)C[C@H](O)[C@H](C(=O)[O-])C1
inactive: S. cerevisiae deletion strains, locus YJR043C, strain POL32, active compounds read low 0.995 | S. cerevisiae deletion strains, locus YJR075W, strain HOC1, active compounds read low 0.994 | S. cerevisiae deletion strains, locus YKL009W, strain mrt4, active compounds read low 0.991 | S. cerevisiae deletion strains, locus YKL068W, active compounds read low 0.996 | S. cerevisiae deletion strains, locus YKL085W, strain MDH1 (second series), active compounds read low 0.988 | S. cerevisiae deletion strains, locus YKL085W, strain MDH1, active compounds read low 0.988 | S. cerevisiae deletion strains, locus YKL160W, strain elf1, active compounds read low 0.993 | S. cerevisiae deletion strains, locus YKL190W, strain CNB1, active compounds read low 1.01 | S. cerevisiae deletion strains, locus YKR001C, strain vps1, active compounds read low 0.995 | S. cerevisiae deletion strains, locus YKR026C, strain gcn3, active compounds read low 1.01 | S. cerevisiae deletion strains, locus YKR091W, strain srl3, active compounds read low 1.01 | S. cerevisiae deletion strains, locus YLL001W, strain dnm1, active compounds read low 1 | S. cerevisiae deletion strains, locus YLL026W, active compounds read low 1.02 | S. cerevisiae deletion strains, locus YLL041C, strain sdh2, active compounds read low 1.01 | S. cerevisiae deletion strains, locus YLR027C, strain aat2, active compounds read low 1.01 | S. cerevisiae deletion strains, locus YLR039C, strain RIC1, active compounds read low 1.02 | S. cerevisiae deletion strains, locus YLR058C, strain SHM2, active compounds read low 1.01 | S. cerevisiae deletion strains, locus YLR102C, strain apc9, active compounds read low 0.995 | S. cerevisiae deletion strains, locus YLR221C, strain rsa3, active compounds read low 0.997 | S. cerevisiae deletion strains, locus YLR258W, strain gsy2, active compounds read low 1.03 | S. cerevisiae deletion strains, locus YLR262C, strain YPT6 (second series), active compounds read low 1.02 | S. cerevisiae deletion strains, locus YLR262C, strain YPT6, active compounds read low 1.01 | S. cerevisiae deletion strains, locus YLR268W, strain sec22, active compounds read low 0.991 | S. cerevisiae deletion strains, locus YLR320W, strain mms22, active compounds read low 1.03 | S. cerevisiae deletion strains, locus YLR330W, strain CHS5, active compounds read low 1 | S. cerevisiae deletion strains, locus YLR342W, strain FKS1 (second series), active compounds read low 1.02 | S. cerevisiae deletion strains, locus YLR342W, strain FKS1, active compounds read low 1.01 | S. cerevisiae deletion strains, locus YLR357W, strain rsc2, active compounds read low 1.02 | S. cerevisiae deletion strains, locus YLR370C, strain arc18, active compounds read low 1.02 | S. cerevisiae deletion strains, locus YLR371W, strain rom2, active compounds read low 0.996 | S. cerevisiae deletion strains, locus YLR384C, strain iki3, active compounds read low 1.02 | S. cerevisiae deletion strains, locus YLR418C, strain cdc73, active compounds read low 1.01 | S. cerevisiae deletion strains, locus YML016C, strain PPZ1, active compounds read low 1.01 | S. cerevisiae deletion strains, locus YML032C, strain rad52, active compounds read low 0.991 | S. cerevisiae deletion strains, locus YML120C, strain ndi1, active compounds read low 0.991 | S. cerevisiae deletion strains, locus YML124C, strain tub3, active compounds read low 0.997 | S. cerevisiae deletion strains, locus YMR058W, strain fet3, active compounds read low 1.01 | S. cerevisiae deletion strains, locus YMR078C, strain ctf18, active compounds read low 1.01 | S. cerevisiae deletion strains, locus YMR125W, strain sto1, active compounds read low 1.02 | S. cerevisiae deletion strains, locus YMR129W, active compounds read low 1.01 | S. cerevisiae deletion strains, locus YMR205C, strain PFK2, active compounds read low 1.04 | S. cerevisiae deletion strains, locus YMR223W, strain ubp8, active compounds read low 0.989 | S. cerevisiae deletion strains, locus YMR231W, strain pep5, active compounds read low 1.01 | S. cerevisiae deletion strains, locus YMR263W, strain SAP30, active compounds read low 1.02 | S. cerevisiae deletion strains, locus YMR307W, strain GAS1, active compounds read low 1.07 | S. cerevisiae deletion strains, locus YNL067W, strain RPL9B, active compounds read low 1.01 | S. cerevisiae deletion strains, locus YNL071W, strain lat1, active compounds read low 1.02 | S. cerevisiae deletion strains, locus YNL128W, strain TEP1, active compounds read low 1.01 | S. cerevisiae deletion strains, locus YNL153C, strain GIM3, active compounds read low 1.01 | S. cerevisiae deletion strains, locus YNL209W, strain ssb2, active compounds read low 1.01 | S. cerevisiae deletion strains, locus YNL233W, strain BNI4, active compounds read low 1.01 | S. cerevisiae deletion strains, locus YNL248C, strain rpa49, active compounds read low 0.98 | S. cerevisiae deletion strains, locus YNL250W, strain rad50, active compounds read low 0.992 | S. cerevisiae deletion strains, locus YNL271C, strain bni1, active compounds read low 0.995 | S. cerevisiae deletion strains, locus YNL298W, strain CLA4, active compounds read low 1 | S. cerevisiae deletion strains, locus YNL307C, strain MCK1, active compounds read low 1.01 | S. cerevisiae deletion strains, locus YNL322C, strain KRE1 (second series), active compounds read low 1.02 | S. cerevisiae deletion strains, locus YNL322C, strain KRE1, active compounds read low 1.01 | S. cerevisiae deletion strains, locus YNR049C, strain mso1, active compounds read low 1.01 | S. cerevisiae deletion strains, locus YNR052C, strain pop2, active compounds read low 1 | S. cerevisiae deletion strains, locus YOL006C, strain TOP1, active compounds read low 1.06 | S. cerevisiae deletion strains, locus YOL012C, strain htz1 0.813 | S. cerevisiae deletion strains, locus YOL147C, strain pex11, active compounds read low 1 | S. cerevisiae deletion strains, locus YOR001W, strain rrp6, active compounds read low 0.989 | S. cerevisiae deletion strains, locus YOR061W, strain CKA2, active compounds read low 1 | S. cerevisiae deletion strains, locus YOR069W, strain VPS5, active compounds read low 1 | S. cerevisiae deletion strains, locus YOR070C, strain gyp1, active compounds read low 1.01 | S. cerevisiae deletion strains, locus YOR080W, strain dia2, active compounds read low 1.01 | S. cerevisiae deletion strains, locus YOR083W, strain WHI5, active compounds read low 0.979 | S. cerevisiae deletion strains, locus YOR106W, strain vam3, active compounds read low 0.996 | S. cerevisiae deletion strains, locus YOR136W, strain idh2, active compounds read low 0.996 | S. cerevisiae deletion strains, locus YOR144C, strain elg1, active compounds read low 0.996 | S. cerevisiae deletion strains, locus YOR184W, strain ser1, active compounds read low 1.01 | S. cerevisiae deletion strains, locus YOR265W, strain rbl2, active compounds read low 1.01 | S. cerevisiae deletion strains, locus YOR270C, strain vph1, active compounds read low 1.02 | S. cerevisiae deletion strains, locus YOR290C, strain snf2, active compounds read low 1 | S. cerevisiae deletion strains, locus YOR316C, strain cot1, active compounds read low 0.995 | S. cerevisiae deletion strains, locus YPL051W, strain arl3, active compounds read low 1.02 | S. cerevisiae deletion strains, locus YPL055C, strain LGE1, active compounds read low 1.03 | S. cerevisiae deletion strains, locus YPL078C, strain atp4, active compounds read low 1 | S. cerevisiae deletion strains, locus YPL106C, strain sse1, active compounds read low 1.04 | S. cerevisiae deletion strains, locus YPL240C, strain hsp82, active compounds read low 1.02 | S. cerevisiae deletion strains, locus YPL241C, strain CIN2, active compounds read low 1.01 | S. cerevisiae deletion strains, locus YPR119W, strain clb2, active compounds read low 1 | S. cerevisiae deletion strains, locus YPR141C, strain kar3, active compounds read low 1 | S. cerevisiae deletion strains, locus YPR163C, strain tif3, active compounds read low 0.996 | S. cerevisiae deletion strains, locus YPR167C, strain met16, active compounds read low 0.995 | S. cerevisiae deletion strains, strain wtn01, active compounds read low 0.988 | S. cerevisiae strains, strain wild type, active compounds read low 1
